# Inconclusive results are not listed. A call without a number means that no potency is given here. Active and inactive are the calls of the source. The call rests on the fitted dose curve; in most records, active means well fitted inhibition curve with a large enough effect in the signal ratio, with a control signal flat (not every such curve was filed as active); inconclusive means small, poorly fitted or top-dose-only effect, or effect the other way, or a change in a side signal; inactive means no such curve, though single readings can be large or run the other way; the % refers to the signal ratio.
# Target: Peroxisome proliferator-activated receptor delta (Homo sapiens) (UniProt Q03181)
# Assay: qHTS assay for small molecule antagonists of peroxisome proliferator-activated receptor delta signaling (AID 588535)
# Conditions: HEK293T PPARd-UAS-bla, beta-lactamase FRET ratio, 18 h; series mostly up to 76.7 µM
# Text: NIH Chemical Genomics Center [NCGC] U.S. Environmental Protection Agency [EPA] National Institutes of Environmental Health Sciences [NIEHS] National Toxicology Program [NTP] NCGC Assay Overview The Peroxisome proliferator-activated receptors (PPARs) are lipid-activated transcription factors of the nuclear receptor superfamily with three distinct subtypes namely PPAR alpha, PPAR delta (also called PPAR beta) and PPAR gamma. All these subtypes heterodimerizes with Retinoid X receptor (RXR) and have different physiological functions. […] This role of PPAR delta implicates the potential use of its ligands in the treatment of metabolic disorders.
# NCGC Assay Protocol Summary Using a beta-lactamase reporter-gene under control Peroxisome Proliferator-Activated Receptor delta (PPAR-delta) response element, a cell-based assay [GeneBLAzer (PPAR-delta-UAS-bla assay developed by Invitrogen] was used to measure PPAR-delta ligands signaling. GeneBLAzer PPAR-delta-UAS-bla HEK293T cells were used with assay medium containing 2% charcoal/dextran FBS. The assay was performed in clear bottom black Greiner 1536-well plates. Library compounds were measured for their ability to inhibit the reporter gene activity. Compounds were screened in a titration series in 1536-well format. The fluorescence intensity (405 nm excitation, 460/530 nm emission) was measured using an EnVision plate reader. […] Concentration-response titration points for each compound were fitted to the Hill equation yielding concentrations of half-maximal inhibition (IC50) and maximal response (efficacy) values. qHTS protocol for PPAR-delta beta-lactamase assay in antagonist mode [Step] [Parameter] [Value] [Description] 1. Reagent; 5 uL; 4000 cells/well 2. Incubation; 37 C for 5 hrs 3. Compounds; 23 nL; 0.59 nM to 92 uM 4. […] Incubation; 37 C for 18 hrs 7. Detection reagent; 1 uL of CCF4-dye 8. Incubation; RT for 2 hrs 9. Detection; Fluorescence; Envision plate reader
# Chain of Peroxisome proliferator-activated receptor delta (Homo sapiens) (Q03181 whole entry, looked up): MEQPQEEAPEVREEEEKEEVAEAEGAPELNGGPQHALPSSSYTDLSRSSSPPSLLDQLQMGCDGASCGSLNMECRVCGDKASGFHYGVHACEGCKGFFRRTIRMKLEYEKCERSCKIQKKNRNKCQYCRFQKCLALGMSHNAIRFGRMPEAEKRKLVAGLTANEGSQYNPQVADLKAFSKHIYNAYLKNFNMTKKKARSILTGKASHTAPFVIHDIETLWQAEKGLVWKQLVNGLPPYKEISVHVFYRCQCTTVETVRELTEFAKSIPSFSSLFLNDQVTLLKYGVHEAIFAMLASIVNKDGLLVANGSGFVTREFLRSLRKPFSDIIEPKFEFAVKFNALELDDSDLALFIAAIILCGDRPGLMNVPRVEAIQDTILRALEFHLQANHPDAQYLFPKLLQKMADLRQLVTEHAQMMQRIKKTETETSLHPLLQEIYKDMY
row,Structure (SMILES),Potency
1,C#CCC1=C(C)[C@H](OC(=O)[C@H]2[C@H](C=C(C)C)C2(C)C)CC1=O,inactive
2,CC1(C)[C@H](C(=O)O[C@H](C#N)c2cccc(Oc3ccccc3)c2)[C@@H]1/C=C(\Cl)C(F)(F)F,inactive
3,OC(c1ccc(Cl)cc1)(c1cncnc1)c1ccccc1Cl (stereo not given),inactive
4,O=[N+]([O-])c1ccc(Oc2ccc(Cl)cc2Cl)cc1,inactive
5,CCCCC(C#N)(Cn1cncn1)c1ccc(Cl)cc1 (stereo not given),inactive
6,CCOP(=O)(O)C(N)=O,inactive
7,CCOc1nc(F)cc2nc(S(=O)(=O)Nc3c(Cl)cccc3Cl)nn12,inactive
8,CCC[CH2][Sn]1([CH2]CCC)[O]C(=O)C=CC(=O)[O]1,5.01 µM (active)
9,COC(=O)/C=C(\C)OP(=O)(OC)OC,inactive
10,CSc1nnc(C(C)(C)C)c(=O)n1N,inactive
11,CCCCN(CC)c1c([N+](=O)[O-])cc(C(F)(F)F)cc1[N+](=O)[O-],inactive
12,CCNC(=O)NC(=O)/C(C#N)=N/OC,inactive
13,CC(O)CN(CC(C)O)CC(C)O (stereo not given),inactive
14,CN(C)c1nc(=O)n(C2CCCCC2)c(=O)n1C,inactive
15,O=Cc1cccc(Oc2ccccc2)c1,inactive
16,O=[N+]([O-])C(Br)Br,inactive
17,COC(=O)c1c(C(F)F)nc(C(F)(F)F)c(C2=NCCS2)c1CC(C)C,inactive
18,CCC[CH2][Sn]([CH2]CCC)([CH2]CCC)[CH2]CCC,inactive
19,C=CCOC(=O)C(C)(C)OC(=O)c1cc(-n2c(=O)cc(C(F)(F)F)n(C)c2=O)ccc1Cl,inactive
20,CC(C)C1(C)N=C(c2ncccc2C(=O)O)NC1=O (stereo not given),inactive

row,Structure (SMILES),Potency
1,Oc1ccc(C(c2ccc(O)cc2)(C(F)(F)F)C(F)(F)F)cc1,inactive
2,CCOP(=S)(S)OCC,inactive
3,CC(C1CC1)C(O)(Cn1cncn1)c1ccc(Cl)cc1 (stereo not given),inactive
4,O=c1[nH]c2ccccc2c(=O)o1,inactive
5,O=P(Oc1ccccc1)(Oc1ccccc1)Oc1ccccc1,inactive
6,CCCN(CC)CC1COC2(CCC(C(C)(C)C)CC2)O1 (stereo not given),inactive
7,CCOP(=O)(OCC)OC(Cl)C(Cl)(Cl)Cl (stereo not given),inactive
8,CCN(CC)c1nc(C)cc(OP(=S)(OC)OC)n1,inactive
9,CCS(=O)(=O)c1cccnc1S(=O)(=O)NC(=O)Nc1nc(OC)cc(OC)n1,inactive
10,COP(=S)(OC)Oc1c(Cl)cc(C)cc1Cl,inactive
11,Cc1ccn2nc(S(=O)(=O)Nc3c(F)cccc3F)nc2n1,inactive
12,CCCSP(=O)(OCC)Oc1ccc(Br)cc1Cl (stereo not given),inactive
13,COC(=O)c1ccccc1S(=O)(=O)NC(=O)N(C)c1nc(C)nc(OC)n1,inactive
14,CCOP(=O)(OCC)SCSCC,inactive
15,CCC(CC)Nc1c([N+](=O)[O-])cc(C)c(C)c1[N+](=O)[O-],inactive
16,CCNS(=O)(=O)C(F)(F)C(F)(F)C(F)(F)C(F)(F)C(F)(F)C(F)(F)C(F)(F)C(F)(F)F,inactive
17,CCOc1ccc(C(C)(C)COCc2cccc(Oc3ccccc3)c2)cc1,inactive
18,NS(=O)(=O)C(F)(F)C(F)(F)C(F)(F)C(F)(F)C(F)(F)C(F)(F)C(F)(F)C(F)(F)F,inactive
19,CCOC(=O)COc1cc(-c2nn(C)c(OC(F)F)c2Cl)c(F)cc1Cl,inactive
20,[CH3][Sn]([Cl])([Cl])[Cl],inactive

# Reference: PubChem BioAssay (NCATS)
